According to PubChem BioAssay:
Values joined by “and” are separate entries in the source; they are usually repeats but may differ in a detail not shown here. Identical values can stand only once. Records with an inconclusive call do not appear. Active and inactive are the calls of the source.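 How the source made its calls, unless noted: active means normalized viability below 100% at a tested concentration; inactive means the rest.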

Assays:
[1] = viability loss in pontine glioma line – cell-based, SU-DIPG-XVII, MIPE5.0, CellTiter-Glo, qHTS, dose response (AID 1347060; cut-off not given, nearly all actives have AC50 up to about 26 µM;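 on AC50: cells exposed to compound for 48 hours before viability readout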); conditions: CellTiter-Glo ATP luminescence
[2] = viability loss in pontine glioma line – cell-based, SU-DIPG-XIII, MIPE4.0, CellTiter-Glo, qHTS, dose response (AID 1347061; cut-off not given, nearly all actives have AC50 up to about 37 µM;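 further: cells exposed to compound for 48 hours before readout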); conditions: CellTiter-Glo ATP luminescence
[3] = viability loss in pontine glioma line – cell-based, JHH-DIPG-1, MIPE4.0, CellTiter-Glo, qHTS, dose response (AID 1347062; cut-off not given, nearly all actives have AC50 up to about 27 µM;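 on AC50: cells exposed to compound for two days before readout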); conditions: JHH-DIPG-1 viability, CellTiter-Glo ATP luminescence
[4] = viability loss in pontine glioma line – cell-based, SU-DIPG-XIII, MIPE5.0, CellTiter-Glo, qHTS, dose response (AID 1347064; cut-off not given, nearly all actives have AC50 up to about 23 µM;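 on AC50: cells exposed to compound for 48 hours before the viability read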); conditions: CellTiter-Glo ATP luminescence
[5] = growth inhibition of DIPG cells – cell-based, MIPE4.0 library, CellTiter-Glo luminescence, qHTS (AID 1347066; cut-off not given, nearly all actives have AC50 up to about 30 µM;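 further: cells exposed to compound for 48 hours before readout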); conditions: SU-DIPG-VI viability, CellTiter-Glo ATP luminescence
[6] = compounds altering HSF1 focus formation in cells – imaging, Selleck Cancer Library (AID 1347162; in the data active means plate-normalised HSF1 focus index below about 0.46); conditions: human cells, HSF1 nuclear foci imaging, at 10 µM; SSMD: measured here: HSF1 foci SSMD mean; cell count: measured here: cell number; plate-normalised HSF1 focus index: stronger effect = lower value
[7] = drug combination growth inhibition, ovarian cancer – cell-based, oncology-focused library, rucaparib conditional, profiling panel (AID 1508598); conditions: patient-derived ovarian cancer cells, CellTiter-Glo viability, 144 h, stronger effect = lower value
[8] = viability loss in pontine glioma line – cell-based, SU-DIPG-IV, MIPE4.0, CellTiter-Glo, qHTS, dose response (AID 1347063; cut-off not given, nearly all actives have AC50 up to about 30 µM;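 further: compound exposure lasted 48 hours before the viability readout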); conditions: CellTiter-Glo ATP luminescence
[9] = viability loss in pontine glioma line – cell-based, SU-DIPG-XXV, MIPE5.0, CellTiter-Glo, qHTS, dose response (AID 1347065; cut-off not given, nearly all actives have AC50 up to about 26 µM;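 further: cells exposed to compound for 48 hours before ATP readout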); conditions: CellTiter-Glo ATP luminescence
[10] = JHH-DIPG-1 glioma cell viability, MIPE5.0 library, CellTiter-Glo luminescence, qHTS (AID 1347067; cut-off not given, nearly all actives have AC50 up to about 26 µM;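 further: cells exposed to compound for 48 hours before readout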); conditions: JHH-DIPG-1 glioma viability, CellTiter-Glo ATP luminescence
[11] = growth inhibition of DIPG cells – cell-based, MIPE5.0 library, qHTS (AID 1347068; cut-off not given, nearly all actives have IC50 up to about 30 µM;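 on IC50: cells exposed to compound for 48 hours before viability readout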); conditions: SU-DIPG-XXV viability
[12] = viability loss with induced miR-34 in A549 – imaging, A549 dox-inducible miR-34, nuclei and caspase counts, primary screen (AID 1347080;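 active means compounds whose cell count with miR-34 switched on is under 0.7 times the count with it off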); conditions: A549 miR-34 inducible, Hoechst nuclei count, 48 h
[13] = MELAS cybrid and Rieske KO viability enhancers – cell-based, MELAS cybrids, Rieske KO mouse fibroblasts, CellTiter-Glo, primary screen (AID 1508586;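 active means mean z-score across replicates of 1.96 or higher in either the MELAS or the Rieske mutant cell line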;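 further: z relative to plate mean and SD of compound and empty wells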); conditions: low glucose
[14] = growth inhibition, single agent or in combination, cell-based, chromothripsis tumors, cisplatin or BGB combos (AID 1671449; in the data active means inhibition above about 80%;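 further: cells exposed for 96 hours; 0% = vehicle DMSO and 100% = killing by high DMSO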); conditions: LFS_MB_P medulloblastoma cells
[15] = growth inhibition, single agent and combos, cell-based, chromothripsis tumors, cisplatin or BGB combos (AID 1671450; in the data active means inhibition above about 80%;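 further: cells exposed to compound for four days; 0% = vehicle DMSO and 100% = cell killing by high DMSO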); conditions: HDN33 neuroblastoma cells, stronger effect = higher value
[16] = at 0.000305 µM, OCI-C5x cells, with rucaparib 10 µM, 100% = cells with rucaparib alone
[17] = at 0.000305 µM, OCI-C5x cells, without rucaparib
[18] = at 0.000305 µM, OCI-P5x cells, with rucaparib 20 µM, 100% = cells with rucaparib alone
[19] = at 0.000305 µM, OCI-P5x cells, without rucaparib
[20] = at 0.00122 µM, OCI-C5x cells, with rucaparib 10 µM, 100% = cells with rucaparib alone
[21] = at 0.00122 µM, OCI-C5x cells, without rucaparib
[22] = at 0.00122 µM, OCI-P5x cells, with rucaparib 20 µM, 100% = cells with rucaparib alone
[23] = at 0.00122 µM, OCI-P5x cells, without rucaparib
[24] = at 0.00488 µM, OCI-C5x cells, with rucaparib 10 µM, 100% = cells with rucaparib alone
[25] = at 0.00488 µM, OCI-C5x cells, without rucaparib
[26] = at 0.00488 µM, OCI-P5x cells, with rucaparib 20 µM, 100% = cells with rucaparib alone
[27] = at 0.00488 µM, OCI-P5x cells, without rucaparib
[28] = at 0.0195 µM, OCI-C5x cells, with rucaparib 10 µM, 100% = cells with rucaparib alone
[29] = at 0.0195 µM, OCI-C5x cells, without rucaparib
[30] = at 0.0195 µM, OCI-P5x cells, with rucaparib 20 µM, 100% = cells with rucaparib alone
[31] = at 0.0195 µM, OCI-P5x cells, without rucaparib
[32] = at 0.0781 µM, OCI-C5x cells, with rucaparib 10 µM, 100% = cells with rucaparib alone
[33] = at 0.0781 µM, OCI-C5x cells, without rucaparib
[34] = at 0.0781 µM, OCI-P5x cells, with rucaparib 20 µM, 100% = cells with rucaparib alone
[35] = at 0.0781 µM, OCI-P5x cells, without rucaparib
[36] = at 0.313 µM, OCI-C5x cells, with rucaparib 10 µM, 100% = cells with rucaparib alone
[37] = at 0.313 µM, OCI-C5x cells, without rucaparib
[38] = at 0.313 µM, OCI-P5x cells, with rucaparib 20 µM, 100% = cells with rucaparib alone
[39] = at 0.313 µM, OCI-P5x cells, without rucaparib
[40] = at 1.25 µM, OCI-C5x cells, with rucaparib 10 µM, 100% = cells with rucaparib alone
[41] = at 1.25 µM, OCI-C5x cells, without rucaparib
[42] = at 1.25 µM, OCI-P5x cells, with rucaparib 20 µM, 100% = cells with rucaparib alone
[43] = at 1.25 µM, OCI-P5x cells, without rucaparib
[44] = at 5 µM, OCI-C5x cells, with rucaparib 10 µM, 100% = cells with rucaparib alone
[45] = at 5 µM, OCI-C5x cells, without rucaparib
[46] = at 5 µM, OCI-P5x cells, with rucaparib 20 µM, 100% = cells with rucaparib alone
[47] = at 5 µM, OCI-P5x cells, without rucaparib
[48] = stronger effect = lower value, cell number ratio, induced over uninduced
[49] = measured here: relative caspase fold change +Dox/-Dox
[50] = measured here: total cells with miR-34 induction, stronger effect = lower value
[51] = measured here: total cells without miR-34 induction
[52] = MELAS cybrid survival, CellTiter-Glo 48 h, stronger effect = higher value
[53] = Rieske KO mouse fibroblast survival, CellTiter-Glo 72 h

Cc1ccc([C@@H]2O[C@H](CO)[C@@H](O)[C@H](O)[C@H]2O)cc1Cc1ccc(-c2ccc(F)cc2)s1
7420: cell count [6]
0.238: SSMD [6]
active: viability [7, 18] 98.8% | viability [7, 19] 97.6% | viability [7, 23] 93.8% | viability [7, 27] 99.4%
inactive: outcome [1] | outcome [2] | outcome [3] | outcome [4] | outcome [5] | plate-normalised HSF1 focus index [6] 1.01 | viability [7, 16] 120% | viability [7, 17] 109% | viability [7, 20] 120% | viability [7, 21] 120% | viability [7, 22] 109% | viability [7, 24] 115% | viability [7, 25] 118% | viability [7, 26] 108% | viability [7, 28] 105% | viability [7, 29] 108% | viability [7, 30] 108% | viability [7, 31] 103% | viability [7, 32] 114% | viability [7, 33] 128% | viability [7, 34] 109% | viability [7, 35] 102% | viability [7, 36] 117% | viability [7, 37] 122% | viability [7, 38] 114% | viability [7, 39] 110% | viability [7, 40] 119% | viability [7, 41] 122% | viability [7, 42] 109% | viability [7, 43] 108% | viability [7, 44] 117% | viability [7, 45] 129% | viability [7, 46] 105% | viability [7, 47] 115%

CCOC(=O)[C@@H](N)Cc1ccc(-c2cc(O[C@H](c3ccc(Cl)cc3-n3ccc(C)n3)C(F)(F)F)nc(N)n2)cc1
active: AC50 [1] 11.8 µM | AC50 [8] 26.4 µM | AC50 [4] 20.9 µM | AC50 [9] 13.2 µM | AC50 [5] 16.6 µM | AC50 [10] 13.2 µM
inactive: outcome [2]

C[C@]12CCC3=C4CCC(=O)C=C4CC[C@H]3[C@@H]1CC[C@@]2(O)CC#N
inactive: outcome [1] | outcome [2] | outcome [3] | outcome [9] | outcome [5] | outcome [10]

Cc1ccc(C(C)(O)c2nc3ccccc3s2)c(C)c1 (stereo unspecified)
inactive: outcome [1] | outcome [2] | outcome [3] | outcome [4] | outcome [5] | outcome [10] | outcome [11]

Nc1ccc(C(=O)c2cc3c(ccc4ccccc43)[nH]2)cc1
active: AC50 [1] 3.82 µM | AC50 [2] 23.5 µM | AC50 [3] 8.33 µM | AC50 [9] 2.15 µM | AC50 [10] 5.39 µM

Cc1cc(Nc2cc(N3CCN(C)CC3)nc(Sc3ccc(NC(=O)C4CC4)cc3)n2)n[nH]1
-0.956: SSMD [6]
1.15: z-score [13, 53]
active: AC50 [1] 2.95 µM | AC50 [2] 18.7 µM | AC50 [8] 2.96 µM | AC50 [4] 6.61 µM | AC50 [9] 0.332 µM | AC50 [10] 10.5 µM | IC50 [11] 8.33 µM | z-score [13, 52] 2.79
0.793: fold change [12, 49]
6720: cell count [6]
1580: cell count [12, 51]
1560: cell count [12, 50]
inactive: fold change [12, 48] 0.993 | plate-normalised HSF1 focus index [6] 0.958

Cc1ccc2c(c1)C(=O)[C@]1(O)CCN(c3ccccc3)C1=N2
0.749 and 0.315: fold change [12, 49]
6020 and 6690: cell count [12, 50]
6450 and 7900: cell count [12, 51]
inactive: outcome [2] | outcome [3] | outcome [5] | outcome [10] | outcome [11] | fold change [12, 48] 0.934 and 0.847 | z-score [13, 52] -0.292
-2.56: z-score [13, 53]
active: AC50 [1] 14.8 µM

CN(C)C(=O)c1ccc(S(=O)(=O)c2ccc(NC(=O)[C@@](C)(O)C(F)(F)F)c(Cl)c2)cc1
inactive: outcome [1] | outcome [2] | outcome [3] | outcome [10]

CNC(=O)c1c(F)cccc1Nc1nc(Nc2cc3c(cc2OC)CCN3C(=O)CN(C)C)nc2[nH]ccc12
-0.594: z-score [13, 53]
5320: cell count [12, 50]
inactive: fold change [12, 48] 0.926 | z-score [13, 52] -0.536
0.874: fold change [12, 49]
active: AC50 [1] 5.25 µM | AC50 [2] 0.235 µM | AC50 [8] 2.64 µM | AC50 [4] 0.934 µM | AC50 [9] 0.661 µM | AC50 [5] 0.0833 µM | AC50 [10] 3.32 µM | IC50 [11] 14.8 µM
5750: cell count [12, 51]

O=C(c1cc(Cc2n[nH]c(=O)c3ccccc23)ccc1F)N1CCN(C(=O)C2CC2)CC1
0.876: z-score [13, 53]
1.53: fold change [12, 49]
4680: cell count [12, 50]
7320: cell count [6]
-9.06% and -12.6%: inhibition ([14]; measured here: combination with BGB IC40, at 0.005 µM)
-26.5% and -12.3%: inhibition ([14]; measured here: combination with BGB IC20, at 0.005 µM)
14.5% and 9.24%: inhibition ([15]; BGB combo, at 5 µM)
-43.9% and -38.7%: inhibition ([14]; measured here: combination with cisplatin, at 5 µM, stronger effect = higher value)
2.16: SSMD [6]
-41.7% and -35.8%: inhibition ([14]; measured here: combination with cisplatin, at 0.5 µM, stronger effect = higher value)
-0.874% and -8.68%: inhibition ([14]; measured here: combination with BGB IC40, at 0.05 µM)
33% and 44.4%: inhibition ([15]; single agent, at 5 µM)
34.3% and 41.4%: inhibition ([15]; cisplatin combo, at 5 µM)
active: AC50 [1] 20.9 µM | AC50 [2] 18.7 µM | viability [7, 18] 96.5% | viability [7, 23] 97% | viability [7, 27] 92.4% | viability [7, 30] 96.5% | viability [7, 31] 87.9% | viability [7, 35] 96% | viability [7, 38] 96.9% | viability [7, 39] 85.5% | viability [7, 42] 94.6% | viability [7, 43] 75.5% | viability [7, 46] 86.1% | viability [7, 47] 66.2%
5380: cell count [12, 51]
12.4% and 7.9%: inhibition ([15]; measured here: with cisplatin IC20 combination, at 0.5 µM)
inactive: outcome [3] | outcome [4] | outcome [5] | outcome [10] | outcome [11] | fold change [12, 48] 0.871 | plate-normalised HSF1 focus index [6] 1.13 | z-score [13, 52] -0.516 | viability [7, 16] 125% | viability [7, 17] 123% | viability [7, 19] 101% | viability [7, 20] 132% | viability [7, 21] 122% | viability [7, 22] 104% | viability [7, 24] 128% | viability [7, 25] 120% | viability [7, 26] 101% | viability [7, 28] 114% | viability [7, 29] 123% | viability [7, 32] 118% | viability [7, 33] 119% | viability [7, 34] 104% | viability [7, 36] 118% | viability [7, 37] 123% | viability [7, 40] 123% | viability [7, 41] 117% | viability [7, 44] 105% | viability [7, 45] 115% | inhibition ([14]; at 0.5 µM, stronger effect = higher value) -24.7% and -29.1% | inhibition ([15]; at 0.5 µM) 9.6% and 3.35%
5.51% and -1.25%: inhibition ([15]; measured here: with BGB IC20 combination, at 0.5 µM)
